Laboratory results: the supplement of paper PMC6522484
± gives the standard deviation of the averaged measurements.

Columns and labels:
DLD1 [1] = assay: cell viability (CellTiter-Glo) relative to plate median (fraction of plate median); higher = more viable cells; conditions: 5 µM; treatment time 24 h; reporter: 7TFP
Summary of the method: (§1)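 Colorectal cancer cell lines stably transduced with lentiviral TCF/Wnt firefly luciferase reporters (7TFP or TCF4/Wnt) were seeded in 384-well plates. 24 h later they received library compounds at a final 5 µM for 24 h. Parallel plates were read for firefly luciferase or CellTiterGlo luminescence on a Tecan F500 reader. Each well's signal was normalised to the plate median (webcellHTS2, additive, no log transformation), and the mean of two independent replicates is reported.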

HCT116 = assay: as above; conditions: 5 µM; treatment time 24 h; reporter: TCF4/Wnt
Summary of the method: as §1

SW480 [2] = assay: as above; conditions: 5 µM; treatment time 24 h; reporter: 7TFP
Summary of the method: as §1

DLD1 [3] = assay: TCF/Wnt firefly luciferase reporter signal relative to plate median (fraction of plate median); higher = higher Wnt reporter signal; conditions: 5 µM; treatment time 24 h; reporter: 7TFP
Summary of the method: as §1

SW480 [4] = assay: as above; conditions: 5 µM; treatment time 24 h; reporter: 7TFP
Summary of the method: as §1

Compound | cell viability (DLD1 [1]) | cell viability (HCT116) | cell viability (SW480 [2]) | TCF/Wnt firefly luciferase reporter signal (DLD1 [3]) | TCF/Wnt firefly luciferase reporter signal (SW480 [4])
N[C@@H](Cc1cc(I)c(Oc2ccc(O)c(I)c2)c(I)c1)C(=O)O [LIOTHYRONINE (L- isomer) SODIUM] | 0.994 ± 0.093 | 1.04 ± 0.091 | 1.11 ± 0.064 | 1.14 ± 0.17 | 1.055 ± 0.0071
CCCCCNC(=N)N/N=C/c1c[nH]c2ccc(OC)cc12 | 0.877 ± 0.1 | 0.964 ± 0.031 | 1.045 ± 0.0071 | 1.1 ± 0.028 | 1.045 ± 0.0071
NC(=O)N/N=C/c1ccc([N+](=O)[O-])o1 | 0.894 ± 0.04 | 0.827 ± 0.13 | 0.9805 ± 0.0064 | 0.973 ± 0.11 | 1.08 ± 0.028
Cc1nc2ccccn2c(=O)c1CCN1CCC(C(=O)c2ccc(F)cc2)CC1 | 0.911 ± 0.15 | 1.03 ± 0.099 | 1.04 ± 0.057 | 1.01 ± 0.037 | 0.947 ± 0.017
O=c1oc2ccccc2c(O)c1Cc1c(O)c2ccccc2oc1=O | 0.959 ± 0.037 | 0.979 ± 0.044 | 1.01 ± 0.028 | 1.18 ± 0.021 | 1.08 ± 0.05
CC(C)C[C@H]1NC(=O)[C@@H](NC(=O)c2ncccc2O)[C@@H](C)OC(=O)[C@H](c2ccccc2)N(C)C(=O)[C@H](C)NC(=O)[C@H]([C@@H](C)C(C)C)N(C)C(=O)CN(C)C(=O)[C@H]2C[C@@H](O)CN2C1=O [Viridogrisein] | 1.04 ± 0.11 | 0.954 ± 0.066 | 0.971 ± 0.11 | 1.12 ± 0.021 | 0.999 ± 0.073
CCCCCC/C=C\CCCCCCCc1cccc(O)c1C(=O)O | 1.05 ± 0.14 | 1.08 ± 0.028 | 1.05 ± 0.042 | 0.985 ± 0.14 | 0.996 ± 0.021
Clc1ccc(C(Cn2ccnc2)OCc2ccsc2Cl)c(Cl)c1 (stereo not given) | 0.966 ± 0.077 | 0.98 ± 0.085 | 1.005 ± 0.0071 | 0.923 ± 0.14 | 0.894 ± 0.023
Oc1cc(O)c2c(c1)O[C@H](c1cc(O)c(O)c(O)c1)[C@H](O)C2 | 0.94 ± 0.059 | 0.897 ± 0.19 | 0.973 ± 0.024 | 0.925 ± 0.024 | 1.07
Oc1c(Br)cc(Br)c2cccnc12 | 1.02 ± 0.021 | 1.07 ± 0.071 | 0.965 ± 0.064 | 1.24 ± 0.014 | 1.12 ± 0.028
CC[C@@H](C(=O)[C@@H](C)[C@@H](O)[C@H](C)CCc1ccc(C)c(O)c1C(=O)O)[C@H]1O[C@](CC)([C@H]2CC[C@](O)(CC)[C@H](C)O2)C[C@@H]1C | 0.985 ± 0.013 | 1.03 ± 0.098 | 1.02 ± 0.014 | 1.23 ± 0.099 | 1.03 ± 0.12
Cc1cc(CC(=O)O)n(C)c1C(=O)c1ccc(Cl)cc1 | 1.07 ± 0.035 | 0.999 ± 0.03 | 1.05 | 1.12 ± 0.24 | 0.97 ± 0.13
O=c1[nH]cnc2c1ncn2[C@@H]1O[C@H](CO)[C@@H](O)[C@H]1O | 1.09 ± 0.085 | 1.05 | 0.976 ± 0.028 | 0.975 ± 0.093 | 0.969 ± 0.1
C[C@H](CCC(=O)O)[C@H]1CC[C@H]2[C@@H]3CC[C@@H]4CCCC[C@]4(C)[C@H]3CC[C@]12C | 0.984 ± 0.016 | 1.06 ± 0.035 | 1.06 ± 0.09 | 0.905 ± 0.044 | 1.03 ± 0.059
CC(=O)OCC(=O)[C@H]1CC[C@H]2[C@@H]3CC=C4C[C@@H](O)CC[C@]4(C)[C@H]3CC[C@]12C | 1.04 ± 0.05 | 1.03 ± 0.057 | 1.04 ± 0.028 | 1.01 ± 0.13 | 0.975 ± 0.064
